# ELG1 genotox = qHTS screen for small molecules that induce genotoxicity in human embryonic kidney (HEK293T) cells expressing luciferase-tagged ELG1; hit rate 1.3% among 330,000; HEK293T ELG1-luciferase reporter, luminescence, 16 h; Potency, µM (series often up to 46 µM), for the others: at the highest dose activity change, positive = activation, hits mostly activators; note: % of control where 0% means no effect; nearly all actives have a fitted effect of over 60% in size
#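 Genotoxic stress is detected as increased luminescence from luciferase-tagged ELG1 in HEK293T cells, measured with ONE-Glo after a 16 hr treatment at 37 °C.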
# MCF10A rerep = A quantitative high throughput screen for small molecules that induce DNA re-replication in MCF 10a normal breast cells; MCF 10A DNA re-replication, Hoechst nuclear intensity, 48 h; hit rate 2.9% among 350,000; Potency, µM (highest dose often 46.1 µM), inactives show at the top dose activity, positive = re-replication, hits mostly activators; AID 624296, 2012; note: % of control where 0% means no effect; nearly all actives have a fitted effect of over 50% in size
# AT treatment = qHTS Assay for Identifying a Potential Treatment of Ataxia-Telangiectasia; Potency, µM (highest dose often 57.5 µM), for inactives: at the top dose activation, most hits filed as activators; F2112 A-T fibroblasts, KAP-1 phosphorylation AlphaLISA; neocarzinostatin DNA damage 30 min before lysis; hit rate 0.19% among 320,000; note: % of control where 0% means no effect; nearly all actives have a fitted effect of over 45% in size
#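 ATM-like activity read as KAP-1 phosphorylation via AlphaLISA donor/acceptor antibody pairs after lysis and 6 hr at 25C. Cells were ATM-null patient fibroblasts (F2112, hTERT), dosed 60 min, then exposed to the DSB inducer NCS for 30 min.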
# p53 reactivation = qHTS assay for re-activators of p53 using a Luc reporter; H1299 p53-A138V BP100-luciferase reporter, luminescence, 24 h; Potency, µM (titrated, usually from 92.2 µM), for the others: top-dose activity change, positive = activation, hits mostly activators; hit rate 0.063% among 320,000; AID 504706, 2011; note: % of control where 0% means no effect; nearly all actives have a fitted effect of over 45% in size
#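 H1299 (p53-null), stable ts p53-A138V + BP100-Luc; 1000 cells/well, Opti-MEM/10% FBS; cpd 4 pt, 1:5; 24 h, 37 deg C, 5% CO2; detection reagent 10 min RT; luminescence.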
# SW480 rerep = A quantitative high throughput screen for small molecules that induce DNA re-replication in SW480 colon adenocarcinoma cells; hit rate 1.8% among 340,000; AID 624297, 2012; SW480 DNA re-replication, Hoechst DNA content imaging, 48 h; Potency, µM (series often up to 46.1 µM), inactives show at the highest dose re-replication activation, actives largely listed as activators; note: % of control where 0% means no effect; nearly all actives have a fitted effect of over 55% in size
#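 SW480 cells exposed to compounds for 48 hr at 37 C, 5% CO2, then Hoechst-stained 40 min. Nuclear DNA content imaged by fluorescence scanning (405 nm excitation, 500-530 nm emission); re-replication scored as increased high-intensity nuclei.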
# ELG1 repair inh = qHTS screen for small molecules that inhibit ELG1-dependent DNA repair in human embryonic kidney (HEK293T) cells expressing luciferase-tagged ELG1; HEK293T ELG1-luciferase reporter, luminescence, 16 h; DNA damage induced by 5-fluorouridine; Potency, µM (top dose mostly 46.1 µM), inactives show at the highest dose activity change, negative = inhibition, actives largely listed as inhibitors; hit rate 2.3% among 330,000; AID 504467, 2011; note: % is set by controls: 0 for no effect and ±100 for the full control effect; nearly all actives have a fitted effect of over 55% in size
#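 Overnight (16 hr) co-exposure of 2,000 cells/well to 5-fluorouridine and compound at 37 °C preceded detection. Luciferase was quantified via ONE-Glo luminescence; loss of signal denotes inhibition.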
# An asterisk follows results filed as active; ? = inconclusive; · = no result shown; [ ] = dose if it differs, or a comment. Most compounds without a hit are left out; they make up all but 7.1% or so of the library. Calls come from the whole dose curve; as a rule, active = well fitted curve in the direction sought with a large enough effect; inconclusive = small, poorly fitted or top-dose-only effect, or another doubt; inactive = no such curve, though single readings can be large; an effect the other way counts as inactive or inconclusive. Potency is the fitted concentration of half-maximal effect.
SMILES,ELG1 genotox,MCF10A rerep,AT treatment,p53 reactivation,SW480 rerep,ELG1 repair inh
CC1(C)CC(=O)N(Cc2ccccc2)C(=O)C1,3.8%,-0.3%,1.3%,-13.4%,9.2µM*,-11.9%
COc1ccccc1CC(=O)Nc1nc(-c2ccc(F)c(F)c2)cs1,-14.4%,175.0%,3.8%,6.0%,?,14.9%
CCOC(=O)c1c(C)[nH]c2cc(Br)c(O)cc12,?,-2.2%,17.5%,?,4.9%,?
COc1ccc(Nc2cc(O)c3ncccc3c2)cc1,·,·,-9.0%,·,·,·
COc1ccc(OCC(=O)Nc2cccc(-c3nc4ccccc4o3)c2)cc1,?,6.7%,1.0%,?,1.5%,?
O=C(Nc1cc(Cl)ccn1)C1CCN(S(=O)(=O)c2cccs2)CC1,-7.9%,21.4%,·,2.9%,0.0%,8.2µM*
CC(C)C(=O)OCC(=O)Nc1ccc(N=Nc2ccccc2)cc1,20.6µM*,2.7%,-5.9%,?,-3.2%,?
O=c1cc(-c2ccccc2)oc2cccc(O)c12,·,-7.5%,·,·,-8.6%,·
COc1cc(/C=N/NC(=O)c2[nH]nc3c2CCc2ccccc2-3)ccc1O,-4.4%,?,2.7%,2.9%,?,?
O=C(N/N=C/c1cn(-c2ccccc2)nc1-c1cccnc1)c1ccccc1,-2.7%,11.6µM*,0.4%,8.7%,?,?
Cc1nnc(SCc2ccc(Cl)cc2)nc1/C=C/N(C)C,-0.7%,18.4µM*,7.7%,-0.3%,-4.9%,-0.4%
Cc1ccc(C2=NC(=O)/C(=C/c3cc(O)c(O)c(Br)c3)S2)cc1,-9.2%,?,-5.1%,19.9%,8.2µM*,-12.2%
CCCn1nc(C(=O)N2CCN(S(=O)(=O)c3ccc(C)c(C)c3)CC2)c2ccccc2c1=O,-8.6%,12.7%,0.4%,-4.6%,-22.2%,23.1µM*
COc1ccccc1CN1CC(C(=O)NCc2cc(C(C)C)no2)CCC1=O (configuration not stated),-2.7%,9.5%,4.7%,14.0%,-8.2%,?
COc1cccc(NC(=O)COC(=O)c2c3c(nc4ccccc24)CCC(C)C3)c1 (configuration not stated),0.4%,10.3µM*,1.8%,-8.3%,?,?
Cc1noc(C)c1CSCC(=O)Nc1nc(-c2ccc(F)c(F)c2)cs1,-4.4%,?,-1.2%,1.2%,-4.9%,?
Oc1cc(Nc2ccncc2)cc2cccnc12,4.3%,21.6%,-11.0%,9.2%,3.6%,7.0%
O=C(Nc1nnc(SCCN2CCOCC2)s1)C1CC(=O)N(c2ccc(F)cc2)C1 (configuration not stated),10.8%,8.5%,-5.6%,-3.5%,-2.6%,2.4%
CC(NC(=O)c1cc2c(=O)n3ccccc3nc2n(CC2CCCO2)c1=N)c1ccccc1 (configuration not stated),-7.3%,5.8µM*,3.6%,2.0%,6.51µM*,-3.7%
COc1ccc2occ(C(=O)c3cccs3)c2c1,6.51µM*,2.5%,3.2%,?,-1.3%,?
O=C(O)c1ccc(CP(=O)(c2ccccc2)c2ccccc2)cc1,2.0%,8.4%,6.4%,?,-3.6%,-13.1%
